Values joined by “and” are separate entries in the source; they are usually repeats but may differ in a detail not shown here. Equal values may be shown once. Records with an inconclusive call do not appear. Where a call stands in place of a potency, no number is given. A structure can be active in one record and inactive in another. Active and inactive are the calls of the source. Unless noted, calls follow the shape of the dose curve; as a rule, active = well fitted curve in the direction sought with a large enough effect; inconclusive = small, poorly fitted or top-dose-only effect, or another doubt; inactive = no such curve, though single readings can be large; an effect the other way counts as inactive or inconclusive.
Experiments:
[1] = biological target: Guanine nucleotide-binding protein G(i) subunit alpha-1 (Homo sapiens) (UniProt P63096); experiment: qHTS Assay for Inhibitors of RGS12 GoLoco Motif Activity (Green Fluorophore) (AID 879);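 also: negative values mean loss of peptide binding seen as reduced polarization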
Chain of Guanine nucleotide-binding protein G(i) subunit alpha-1 (Homo sapiens) (P63096 whole entry, looked up): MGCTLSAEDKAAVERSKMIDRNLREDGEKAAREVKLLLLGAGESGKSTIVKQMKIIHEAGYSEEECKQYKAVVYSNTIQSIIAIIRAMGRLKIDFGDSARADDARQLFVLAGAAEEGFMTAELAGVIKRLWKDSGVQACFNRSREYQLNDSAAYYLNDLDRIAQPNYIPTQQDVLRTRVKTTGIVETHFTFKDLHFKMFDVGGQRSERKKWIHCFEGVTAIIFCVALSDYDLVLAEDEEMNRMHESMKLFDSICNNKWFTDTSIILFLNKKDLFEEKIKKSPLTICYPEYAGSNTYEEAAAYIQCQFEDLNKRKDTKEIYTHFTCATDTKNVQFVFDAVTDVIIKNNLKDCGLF
Procedure, shortened: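 A drop in FITC polarization marked displacement of the FITC-tagged RGS12 GoLoco peptide (10 nM) from Gαi1 (50 nM). Compounds were incubated 10 min at room temperature in Tris pH 7.5 buffer containing 150 mM NaCl, 0.1 mM GDP and 0.05% NP40; unlabeled peptide titration served as control.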

[2] = biological target: Cytochrome P450 2C9 (Homo sapiens) (UniProt P11712); experiment: qHTS Assay for Inhibitors and Substrates of Cytochrome P450 2C9 (AID 883); also: nearly all actives have a fitted effect of over 60% in size; also: potency is read from the fitted curve at half-maximal effect
Chain of Cytochrome P450 2C9 (Homo sapiens) (P11712 whole entry, looked up): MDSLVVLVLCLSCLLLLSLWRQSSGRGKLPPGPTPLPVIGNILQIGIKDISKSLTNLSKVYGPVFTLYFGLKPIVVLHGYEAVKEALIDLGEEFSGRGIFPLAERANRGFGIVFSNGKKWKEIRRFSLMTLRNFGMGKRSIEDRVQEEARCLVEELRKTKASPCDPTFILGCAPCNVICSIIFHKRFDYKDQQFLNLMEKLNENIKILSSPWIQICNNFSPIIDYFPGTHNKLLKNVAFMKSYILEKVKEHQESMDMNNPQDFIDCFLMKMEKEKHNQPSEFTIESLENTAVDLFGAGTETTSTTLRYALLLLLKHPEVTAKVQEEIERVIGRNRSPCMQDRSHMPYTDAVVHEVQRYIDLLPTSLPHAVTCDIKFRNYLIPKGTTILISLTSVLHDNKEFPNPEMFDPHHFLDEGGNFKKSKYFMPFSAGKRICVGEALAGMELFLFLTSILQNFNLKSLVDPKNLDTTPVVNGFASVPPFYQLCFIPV
Procedure, shortened: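 A luminogenic readout tracked human CYP2C9 (10nM) converting deoxyluciferin (100uM, at KM) in 25mM KPO4 during 60 min at 37C with regenerated NADPH. Values normalized to 57uM sulphaphenazole as complete inhibition.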

[3] = biological target: Cytochrome P450 3A4 (Homo sapiens) (UniProt P08684); experiment: qHTS Assay for Activators of Cytochrome P450 3A4 (AID 885); also: nearly all actives have a fitted effect of over 65% in size; also: potency is read from the fitted curve at half-maximal effect
Chain of Cytochrome P450 3A4 (Homo sapiens) (P08684 whole entry, looked up): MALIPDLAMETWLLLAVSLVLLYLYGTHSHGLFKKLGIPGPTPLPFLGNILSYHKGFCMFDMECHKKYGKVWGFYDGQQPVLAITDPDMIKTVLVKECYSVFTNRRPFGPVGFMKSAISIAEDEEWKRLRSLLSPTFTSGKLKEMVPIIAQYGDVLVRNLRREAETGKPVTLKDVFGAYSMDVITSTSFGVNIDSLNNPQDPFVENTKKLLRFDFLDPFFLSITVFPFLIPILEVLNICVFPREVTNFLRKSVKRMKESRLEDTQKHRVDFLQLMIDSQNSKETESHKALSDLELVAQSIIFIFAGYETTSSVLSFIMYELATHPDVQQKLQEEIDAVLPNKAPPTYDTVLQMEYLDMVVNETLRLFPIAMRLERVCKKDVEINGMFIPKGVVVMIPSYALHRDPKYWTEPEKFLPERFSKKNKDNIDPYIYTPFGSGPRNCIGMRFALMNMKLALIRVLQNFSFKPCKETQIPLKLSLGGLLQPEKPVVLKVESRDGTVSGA
Procedure, shortened: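 Luminescent readout of luciferin formed from 25 uM Luciferin-PPXE (KM level) by 20 nM CYP3A4 in 200 mM KPO4, with 60 min NADPH-driven reaction at room temperature after 10 min compound exposure. Ketoconazole (57 uM) defined 100% inhibition.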

[4] = biological target: Muscarinic acetylcholine receptor M1 (Rattus norvegicus) (UniProt P08482); experiment: qHTS Assay for Antagonists of Acetylcholine Muscarinic M1 Receptor: Kinetic Measurement of Intracellular Calcium Response (AID 943); also: nearly all actives have a fitted effect of over 75% in size; also: potency is read from the fitted curve at half-maximal effect
Chain of Muscarinic acetylcholine receptor M1 (Rattus norvegicus) (P08482 whole entry, looked up): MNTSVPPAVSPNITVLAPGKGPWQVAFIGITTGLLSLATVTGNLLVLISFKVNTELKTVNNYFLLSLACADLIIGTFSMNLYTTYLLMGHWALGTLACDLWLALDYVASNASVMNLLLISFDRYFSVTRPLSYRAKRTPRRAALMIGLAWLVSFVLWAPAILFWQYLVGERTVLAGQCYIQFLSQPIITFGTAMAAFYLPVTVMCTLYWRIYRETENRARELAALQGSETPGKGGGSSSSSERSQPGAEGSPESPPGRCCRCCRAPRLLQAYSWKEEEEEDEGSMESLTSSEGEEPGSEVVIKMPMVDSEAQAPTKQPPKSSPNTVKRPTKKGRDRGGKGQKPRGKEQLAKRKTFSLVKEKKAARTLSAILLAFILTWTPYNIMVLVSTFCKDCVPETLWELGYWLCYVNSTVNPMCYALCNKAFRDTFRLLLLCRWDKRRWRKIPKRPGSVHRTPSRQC
Procedure, shortened: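 Read-out: peak over basal Fluo-4 fluorescence, kinetic at 1 Hz for 4 min after EC80 carbachol (100 nM final). Rat M1-CHO cells, dye loaded 1 h at 37C, compound added 10 min before agonist.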

[5] = biological target: Muscarinic acetylcholine receptor M1 (Rattus norvegicus) (UniProt P08482); experiment: qHTS Assay for Antagonists of Acetylcholine Muscarinic M1 Receptor: Measurement of IP-One Response (AID 944); also: nearly all actives have a fitted effect of over 75% in size; also: potency is read from the fitted curve at half-maximal effect
Procedure, shortened: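 Read-out: HTRF competition between d2-IP1 and Eu-cryptate anti-IP1 antibody, emission 620 and 665 nm. Stimulus was carbachol, EC80 (200 nM), for 30 min in M1-CHO cells (rat receptor), after 10 min compound pre-treatment.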

[6] = biological target: Cytochrome P450 3A4 (Homo sapiens) (UniProt P08684); experiment: qHTS Assay for Inhibitors and Substrates of Cytochrome P450 3A4 (AID 884); also: nearly all actives have a fitted effect of over 50% in size; also: potency is read from the fitted curve at half-maximal effect
Procedure, shortened: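 Luminescent readout of luciferin produced by CYP3A4 (20 nM) dealkylation of Luciferin-PPXE, 25 uM (its KM). NADPH-driven reaction ran 60 min at RT after 10 min compound preincubation; data scaled to 57 uM ketoconazole as 100% inhibition.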

[7] = biological target: Cytochrome P450 2D6 (Homo sapiens) (UniProt P10635); experiment: qHTS Assay for Inhibitors and Substrates of Cytochrome P450 2D6 (AID 891); also: nearly all actives have a fitted effect of over 60% in size; also: potency is read from the fitted curve at half-maximal effect
Chain of Cytochrome P450 2D6 (Homo sapiens) (P10635 whole entry, looked up): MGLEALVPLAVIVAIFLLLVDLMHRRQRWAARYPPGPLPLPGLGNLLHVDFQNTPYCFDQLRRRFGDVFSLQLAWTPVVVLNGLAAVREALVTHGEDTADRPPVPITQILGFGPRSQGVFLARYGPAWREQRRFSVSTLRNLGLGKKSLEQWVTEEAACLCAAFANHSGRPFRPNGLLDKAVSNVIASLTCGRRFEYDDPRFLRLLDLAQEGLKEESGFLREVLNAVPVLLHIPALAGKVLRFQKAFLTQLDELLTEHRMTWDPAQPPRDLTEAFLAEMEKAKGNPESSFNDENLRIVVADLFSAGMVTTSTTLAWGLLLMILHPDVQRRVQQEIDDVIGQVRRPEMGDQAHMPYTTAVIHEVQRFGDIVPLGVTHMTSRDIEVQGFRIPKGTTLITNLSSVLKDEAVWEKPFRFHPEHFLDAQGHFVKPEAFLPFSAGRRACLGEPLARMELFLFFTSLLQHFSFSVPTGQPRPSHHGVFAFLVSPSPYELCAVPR
Procedure, shortened: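 Luminescent read-out of luciferin formed by 5 nM human CYP2D6 demethylating 30 uM Luciferin-ME EGE (Km level) over 60 min at room temperature after NADPH regeneration addition. Data normalized to full inhibition by 1.43 uM quinidine.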

[8] = qHTS Assay for Identification of Small Molecule Agonists for Thrombopoietin (TPO) Signaling Pathway (AID 917); also: potency is read from the fitted curve at half-maximal effect
Procedure, shortened: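 Luciferase reporter (Glycoprotein IIb promoter) in IL-3-deprived Ba/F3 cells carrying human TPO receptor; compounds co-added with 26 pM TPO, incubated 24 h, 37 C. Steadylite luminescence measured after 10 min.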

[9] = qHTS Assay for Identification of Small Molecule Antagonists for NFkB Signaling Pathway (AID 895; active = well fitted inhibition curve with a large enough effect in the signal ratio, with a control signal flat, not every such curve was filed as active; the % refers to the signal ratio; also: potency is read from the fitted curve at half-maximal effect)
Procedure, shortened: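 NFkB-bla ME-180 cervical carcinoma cells with beta-lactamase reporter under NFkB response element; compounds added, then TNF alpha at 10 pM final (EC50), 5 h at 37 C. LiveBLAzer substrate 2 h, room temperature; emission 460/530 nm at 405 nm excitation.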

[10] = Confirmation and Secondary Assay for Modulators of Hemoglobin Beta Chain Splicing at IVS2 654 locus (AID 910);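 also: per-well total GFP intensity by laser scanning cytometry after 2-day treatment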
Procedure, shortened: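 HeLa cells stably carrying EGFP interrupted by mutant beta-globin IVS2-654 intron (CMV-driven) were treated with compound for 2 days at 37C; corrected splicing was scored as total peak GFP intensity per well (488 nm excitation, 500-520 nm emission).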

[11] = Confirmation and Secondary Assay for Modulators of Hemoglobin Beta Chain Splicing at IVS2 705 locus (AID 930);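 also: HeLa cells stably expressing the EGFP-705 splicing reporter; series mostly up to about 46 µM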
Procedure, shortened: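 HeLa cells stably carrying EGFP interrupted by mutant beta-globin IVS2-705 intron (CMV-driven) were seeded at 500 cells/well, treated next day with compound for 2 days at 37C; corrected splicing restores EGFP, read as total peak GFP intensity per well.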

[12] = biological target: Cytochrome P450 2C19 (Homo sapiens) (UniProt P33261); experiment: qHTS Assay for Inhibitors and Substrates of Cytochrome P450 2C19 (AID 899); also: potency is read from the fitted curve at half-maximal effect; nearly all actives have a fitted effect of over 60% in size
Chain of Cytochrome P450 2C19 (Homo sapiens) (P33261 whole entry, looked up): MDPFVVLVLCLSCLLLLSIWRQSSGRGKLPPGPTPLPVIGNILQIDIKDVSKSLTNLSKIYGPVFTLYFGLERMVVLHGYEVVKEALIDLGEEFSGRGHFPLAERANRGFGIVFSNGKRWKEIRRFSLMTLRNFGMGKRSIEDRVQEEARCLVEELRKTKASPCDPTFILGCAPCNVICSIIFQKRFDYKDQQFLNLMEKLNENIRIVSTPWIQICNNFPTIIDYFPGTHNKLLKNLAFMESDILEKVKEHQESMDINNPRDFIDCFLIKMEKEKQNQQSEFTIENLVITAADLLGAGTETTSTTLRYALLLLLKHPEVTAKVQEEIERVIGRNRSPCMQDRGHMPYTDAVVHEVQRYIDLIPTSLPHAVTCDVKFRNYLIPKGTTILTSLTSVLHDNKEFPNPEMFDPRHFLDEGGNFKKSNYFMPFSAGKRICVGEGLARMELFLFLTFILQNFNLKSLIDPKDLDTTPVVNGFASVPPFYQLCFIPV
Procedure, shortened: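 NADPH-dependent conversion of Luciferin-H EGE (10uM, at KM) by 5nM enzyme in 50mM KPO4, 60 min at 37C following 10 min compound preincubation. Stopped with luciferin detection buffer; luminescence read after 20 min.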

## C[C@@H](NC(=O)/C(C#N)=C/c1ccc(O)c(O)c1)c1ccccc1
[1]
  outcome: inactive
[2]
  Potency: inactive
[3]
  Potency: inactive
[4]
  Potency: inactive
[5]
  Potency: inactive

## O=c1[nH]c2ccccc2n1CCCN1CCN(C(c2ccccc2)c2ccccc2)CC1
[1]
  outcome: inactive
[6]
  Potency: inactive
[3]
  Potency: 15.8 µM (active)
[7]
  Potency: 0.794 µM (active)
[8]
  Potency: inactive
[4]
  Potency: 5.01 µM (active)
[5]
  Potency: 15.8 µM (active)

## CCCCN1CCC(n2c(=O)[nH]c3ccccc32)CC1
[1]
  outcome: inactive
[2]
  Potency: inactive
[7]
  Potency: 3.16 µM (active)
[9]
  Potency: inactive
[8]
  Potency: inactive
[4]
  Potency: inactive

## N=C(N)SCCc1ccc(CCSC(=N)N)cc1
[1]
  outcome: inactive
[6]
  Potency: inactive
[9]
  Potency: inactive
[8]
  Potency: inactive
[4]
  Potency: inactive
[5]
  Potency: inactive

## NCCCCC(=O)O
[1]
  outcome: inactive
[6]
  Potency: inactive
[7]
  Potency: inactive
[10]
  outcome: inactive
[8]
  Potency: inactive
[11]
  outcome: inactive
[4]
  Potency: inactive
[5]
  Potency: inactive

## CN(C)c1nc2c(Br)c(Br)c(Br)c(Br)c2[nH]1
[1]
  outcome: inactive
[6]
  Potency: 20 µM (active)
[3]
  Potency: inactive
[9]
  Potency: 0.501 µM (active)
[8]
  Potency: 1.26 µM (active)
[4]
  Potency: inactive
[5]
  Potency: inactive

## Oc1cc2c(cc1O)CN(C(=S)NCCc1ccc(Cl)cc1)CCC2
[1]
  outcome: inactive
[6]
  Potency: 3.16 µM (active)
[3]
  Potency: inactive
[12]
  Potency: 5.01 µM (active) and 316 nM (active)
[4]
  Potency: inactive
[5]
  Potency: inactive

## CCCN(CC1CC1)c1nc(C)nc(Nc2c(Cl)cc(Cl)cc2Cl)c1Cl
[1]
  outcome: inactive
[3]
  Potency: inactive
[7]
  Potency: inactive and 1.58 µM (active)
[8]
  Potency: inactive
[4]
  Potency: inactive
[5]
  Potency: inactive

## O=C(c1cc(O)c(O)c([N+](=O)[O-])c1)c1ccccc1F
[1]
  outcome: inactive
[2]
  Potency: 1.26 µM (active)
[3]
  Potency: inactive
[8]
  Potency: inactive
[4]
  Potency: inactive
[5]
  Potency: inactive

— PubChem BioAssay (NCATS)
